Results reported in ChEMBL document CHEMBL3988442, “University of Dundee, Small-Polar-MMV Screening Library” (2021).
For some assays here: Potency and affinity values are given separately.

Legend:
Design in all cases: scale not given: direction of the effect not stated beside the values
[1] = target: Protein translocase subunit SecA (Escherichia coli (strain K12)) (UniProt P10408); test: Assay to Identify E. coli SecA ATPase Inhibitors; assay type: functional; details: 30 µM
[2] = target: T1, Ubiquitin-activating enzyme e1, putative (Leishmania donovani (strain BPK282A1)) (UniProt E9BSI1); test: Leishmania donovani Ubiquitin Activating Enzyme (LdE1); assay type: functional; details: 30 µM
T1 sequence (whole entry): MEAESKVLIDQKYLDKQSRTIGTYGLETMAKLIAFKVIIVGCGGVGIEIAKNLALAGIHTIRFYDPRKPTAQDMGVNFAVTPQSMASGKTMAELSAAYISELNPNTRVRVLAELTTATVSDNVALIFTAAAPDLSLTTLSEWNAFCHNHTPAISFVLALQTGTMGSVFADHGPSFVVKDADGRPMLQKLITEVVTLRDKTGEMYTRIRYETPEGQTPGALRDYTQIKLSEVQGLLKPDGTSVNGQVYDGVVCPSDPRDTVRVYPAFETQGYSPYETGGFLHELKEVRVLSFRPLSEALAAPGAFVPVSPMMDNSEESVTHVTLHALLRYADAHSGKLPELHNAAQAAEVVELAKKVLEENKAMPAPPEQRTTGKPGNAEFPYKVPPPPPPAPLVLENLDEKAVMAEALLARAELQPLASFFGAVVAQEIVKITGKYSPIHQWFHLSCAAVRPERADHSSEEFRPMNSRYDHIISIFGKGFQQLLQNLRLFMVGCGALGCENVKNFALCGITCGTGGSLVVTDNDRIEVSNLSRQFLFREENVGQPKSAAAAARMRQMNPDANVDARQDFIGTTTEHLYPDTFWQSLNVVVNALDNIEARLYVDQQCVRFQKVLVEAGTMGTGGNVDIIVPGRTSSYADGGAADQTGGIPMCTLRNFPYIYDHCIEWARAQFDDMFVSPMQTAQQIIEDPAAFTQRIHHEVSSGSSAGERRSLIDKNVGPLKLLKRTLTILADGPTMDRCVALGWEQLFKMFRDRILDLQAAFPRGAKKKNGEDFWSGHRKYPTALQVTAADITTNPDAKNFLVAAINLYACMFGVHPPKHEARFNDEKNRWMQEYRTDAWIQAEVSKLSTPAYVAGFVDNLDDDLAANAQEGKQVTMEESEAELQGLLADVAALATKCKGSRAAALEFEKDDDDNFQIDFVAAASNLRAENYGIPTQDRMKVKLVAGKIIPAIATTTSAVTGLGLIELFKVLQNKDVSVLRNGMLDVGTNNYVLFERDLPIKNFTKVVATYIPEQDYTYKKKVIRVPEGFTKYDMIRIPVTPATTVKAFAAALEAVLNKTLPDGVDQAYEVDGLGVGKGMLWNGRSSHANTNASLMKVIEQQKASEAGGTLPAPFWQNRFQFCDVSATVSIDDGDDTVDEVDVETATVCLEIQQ

[3] = target: Sialic acid-binding Ig-like lectin 9 (Homo sapiens) (UniProt Q9Y336); test: Hs-Siglec9 ALPHAscreen SOP 20170721; details: 10 µM
Sialic acid-binding Ig-like lectin 9 (Homo sapiens), sequence (Q9Y336 whole entry): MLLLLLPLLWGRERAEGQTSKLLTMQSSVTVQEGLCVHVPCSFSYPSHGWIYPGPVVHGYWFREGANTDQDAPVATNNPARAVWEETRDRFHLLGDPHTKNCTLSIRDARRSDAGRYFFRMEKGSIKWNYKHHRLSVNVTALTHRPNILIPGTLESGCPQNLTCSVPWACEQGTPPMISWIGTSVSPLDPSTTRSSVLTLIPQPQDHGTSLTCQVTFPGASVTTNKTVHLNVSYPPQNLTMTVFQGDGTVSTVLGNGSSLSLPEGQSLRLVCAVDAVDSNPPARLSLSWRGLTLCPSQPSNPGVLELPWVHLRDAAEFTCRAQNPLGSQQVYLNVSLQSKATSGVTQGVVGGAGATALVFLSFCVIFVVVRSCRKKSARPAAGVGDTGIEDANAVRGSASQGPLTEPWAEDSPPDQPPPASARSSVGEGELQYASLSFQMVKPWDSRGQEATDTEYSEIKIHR

[4] = test system: Trypanosoma cruzi; test: Trypanosoma cruzi phosphomannomutase and mannose-1-phosphate guanylyltransferase assay; assay type: functional; details: 10 µM
[5] = target: T2, Arginase-2, mitochondrial (Homo sapiens) (UniProt P78540); test: in vitro enzyme assay to detect the production of urea directly proportional to the activity of Arginase II; assay type: functional; details: 33.3 µM; also: in the data most compounds retested in dose-response had high values
T2 sequence (whole entry): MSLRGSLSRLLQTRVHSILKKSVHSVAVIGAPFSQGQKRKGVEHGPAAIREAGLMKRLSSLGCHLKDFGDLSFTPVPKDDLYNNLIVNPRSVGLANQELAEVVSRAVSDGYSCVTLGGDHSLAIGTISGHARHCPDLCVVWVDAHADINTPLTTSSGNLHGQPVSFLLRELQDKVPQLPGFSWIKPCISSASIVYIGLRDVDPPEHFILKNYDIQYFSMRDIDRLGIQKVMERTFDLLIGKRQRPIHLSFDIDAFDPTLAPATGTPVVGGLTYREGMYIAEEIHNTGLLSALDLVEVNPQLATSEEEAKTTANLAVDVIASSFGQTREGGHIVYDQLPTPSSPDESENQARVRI

[6] = target: T3, Proteasome subunit beta (Trypanosoma cruzi) (UniProt O96673); test: Trypanosoma cruzi proteasome chymotrypsin-like activity (TcProtChymo) assay.; also: in the data most compounds retested in dose-response had high values; assay type: functional; details: 9.37 µM
T3 sequence (whole entry): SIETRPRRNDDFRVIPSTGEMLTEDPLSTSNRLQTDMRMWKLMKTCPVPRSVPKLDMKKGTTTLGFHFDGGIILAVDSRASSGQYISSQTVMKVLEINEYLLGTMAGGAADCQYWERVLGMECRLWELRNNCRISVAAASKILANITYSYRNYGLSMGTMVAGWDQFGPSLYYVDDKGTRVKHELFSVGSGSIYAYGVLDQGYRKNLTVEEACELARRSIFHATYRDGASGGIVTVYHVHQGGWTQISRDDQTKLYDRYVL

[7] = species: Homo sapiens; test: To identify inhibition of the IFN signalling (Jak-Stat) pathway via expression of an eGFP reporter gene under the control of an IFN-stimulated response element (ISRE) containing MxA promoter.; assay type: functional; details: 30 µM
[8] = target: T4, Tyrosyl-tRNA synthetase, putative (Trypanosoma cruzi (strain CL Brener)) (UniProt Q4DSP6); test: Trypanosoma cruzi tyrosyl tRNA synthetase (TcYRS) _High Tyrosine SOP; assay type: functional; details: 30 µM; also: in the data most compounds retested in dose-response had high values
T4 sequence (whole entry): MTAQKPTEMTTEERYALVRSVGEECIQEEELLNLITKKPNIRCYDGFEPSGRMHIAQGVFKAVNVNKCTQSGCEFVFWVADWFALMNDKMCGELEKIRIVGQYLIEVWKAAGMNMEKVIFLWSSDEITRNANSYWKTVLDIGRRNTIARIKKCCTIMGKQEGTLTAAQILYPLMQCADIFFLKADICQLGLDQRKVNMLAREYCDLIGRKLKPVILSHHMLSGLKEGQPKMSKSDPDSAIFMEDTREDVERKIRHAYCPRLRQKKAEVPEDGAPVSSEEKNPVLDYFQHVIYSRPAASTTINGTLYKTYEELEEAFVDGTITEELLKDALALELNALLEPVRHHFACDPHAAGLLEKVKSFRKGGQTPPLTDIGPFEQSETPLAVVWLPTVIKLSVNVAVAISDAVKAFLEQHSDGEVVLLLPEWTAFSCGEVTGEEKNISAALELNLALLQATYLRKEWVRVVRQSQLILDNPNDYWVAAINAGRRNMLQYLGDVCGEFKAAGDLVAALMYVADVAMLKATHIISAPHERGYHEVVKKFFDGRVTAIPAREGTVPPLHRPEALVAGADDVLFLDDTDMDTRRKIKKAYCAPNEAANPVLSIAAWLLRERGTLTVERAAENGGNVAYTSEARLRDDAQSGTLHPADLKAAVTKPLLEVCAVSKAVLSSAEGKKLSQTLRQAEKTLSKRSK

[9] = target: T4, Tyrosyl-tRNA synthetase, putative (Trypanosoma cruzi (strain CL Brener)); test: Trypanosoma cruzi tyrosyl tRNA synthetase (TcYRS) SOP; assay type: functional; details: 30 µM
[10] = target: Chromo domain-containing protein 1 (Saccharomyces cerevisiae (strain ATCC 204508 / S288c) (Baker's yeast)) (UniProt P32657); test: ScCHD-1 Enzyme Inhibition Assay; assay type: functional; details: 30 µM; also: in the data most compounds retested in dose-response had high values
Chromo domain-containing protein 1 (Saccharomyces cerevisiae (strain ATCC 204508 / S288c) (Baker's yeast)), sequence (P32657 whole entry, the tested form may be a part): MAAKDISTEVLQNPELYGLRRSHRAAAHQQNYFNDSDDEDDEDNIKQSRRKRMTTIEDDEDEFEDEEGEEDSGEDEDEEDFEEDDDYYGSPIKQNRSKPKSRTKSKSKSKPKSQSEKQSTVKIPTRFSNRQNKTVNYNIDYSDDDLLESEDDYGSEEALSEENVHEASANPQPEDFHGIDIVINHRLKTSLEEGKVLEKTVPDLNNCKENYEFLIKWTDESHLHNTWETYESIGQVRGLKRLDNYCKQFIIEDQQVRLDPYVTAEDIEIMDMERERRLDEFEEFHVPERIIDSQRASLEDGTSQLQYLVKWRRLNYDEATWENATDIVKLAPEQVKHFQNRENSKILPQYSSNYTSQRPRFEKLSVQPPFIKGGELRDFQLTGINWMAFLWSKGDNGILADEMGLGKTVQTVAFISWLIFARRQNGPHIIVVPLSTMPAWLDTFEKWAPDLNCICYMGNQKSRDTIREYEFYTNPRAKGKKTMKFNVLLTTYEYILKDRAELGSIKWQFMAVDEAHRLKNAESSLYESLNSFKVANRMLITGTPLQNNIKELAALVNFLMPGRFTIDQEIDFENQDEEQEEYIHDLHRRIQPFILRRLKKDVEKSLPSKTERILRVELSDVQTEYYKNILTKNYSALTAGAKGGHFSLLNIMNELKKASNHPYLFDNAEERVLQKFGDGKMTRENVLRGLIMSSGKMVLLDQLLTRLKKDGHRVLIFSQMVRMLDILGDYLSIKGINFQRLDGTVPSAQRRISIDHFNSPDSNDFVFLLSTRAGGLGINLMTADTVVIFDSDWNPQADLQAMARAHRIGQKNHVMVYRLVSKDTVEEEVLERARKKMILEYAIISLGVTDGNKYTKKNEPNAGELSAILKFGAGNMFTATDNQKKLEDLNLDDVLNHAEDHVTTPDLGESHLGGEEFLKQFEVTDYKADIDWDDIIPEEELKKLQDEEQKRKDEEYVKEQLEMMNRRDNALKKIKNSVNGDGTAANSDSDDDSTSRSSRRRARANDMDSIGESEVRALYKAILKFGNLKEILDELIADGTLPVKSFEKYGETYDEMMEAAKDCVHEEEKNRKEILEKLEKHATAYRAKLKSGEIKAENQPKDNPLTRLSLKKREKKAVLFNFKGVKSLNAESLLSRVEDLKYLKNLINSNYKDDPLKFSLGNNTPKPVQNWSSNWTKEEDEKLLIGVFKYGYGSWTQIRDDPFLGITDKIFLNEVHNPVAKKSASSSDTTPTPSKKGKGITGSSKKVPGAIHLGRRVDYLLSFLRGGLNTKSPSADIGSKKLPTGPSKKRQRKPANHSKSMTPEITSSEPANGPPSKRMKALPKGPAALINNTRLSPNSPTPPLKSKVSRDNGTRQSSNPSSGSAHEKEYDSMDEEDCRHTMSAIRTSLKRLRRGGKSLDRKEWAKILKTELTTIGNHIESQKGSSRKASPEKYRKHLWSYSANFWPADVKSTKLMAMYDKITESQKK

Protein translocase subunit SecA (Escherichia coli (strain K12)), sequence (P10408 whole entry): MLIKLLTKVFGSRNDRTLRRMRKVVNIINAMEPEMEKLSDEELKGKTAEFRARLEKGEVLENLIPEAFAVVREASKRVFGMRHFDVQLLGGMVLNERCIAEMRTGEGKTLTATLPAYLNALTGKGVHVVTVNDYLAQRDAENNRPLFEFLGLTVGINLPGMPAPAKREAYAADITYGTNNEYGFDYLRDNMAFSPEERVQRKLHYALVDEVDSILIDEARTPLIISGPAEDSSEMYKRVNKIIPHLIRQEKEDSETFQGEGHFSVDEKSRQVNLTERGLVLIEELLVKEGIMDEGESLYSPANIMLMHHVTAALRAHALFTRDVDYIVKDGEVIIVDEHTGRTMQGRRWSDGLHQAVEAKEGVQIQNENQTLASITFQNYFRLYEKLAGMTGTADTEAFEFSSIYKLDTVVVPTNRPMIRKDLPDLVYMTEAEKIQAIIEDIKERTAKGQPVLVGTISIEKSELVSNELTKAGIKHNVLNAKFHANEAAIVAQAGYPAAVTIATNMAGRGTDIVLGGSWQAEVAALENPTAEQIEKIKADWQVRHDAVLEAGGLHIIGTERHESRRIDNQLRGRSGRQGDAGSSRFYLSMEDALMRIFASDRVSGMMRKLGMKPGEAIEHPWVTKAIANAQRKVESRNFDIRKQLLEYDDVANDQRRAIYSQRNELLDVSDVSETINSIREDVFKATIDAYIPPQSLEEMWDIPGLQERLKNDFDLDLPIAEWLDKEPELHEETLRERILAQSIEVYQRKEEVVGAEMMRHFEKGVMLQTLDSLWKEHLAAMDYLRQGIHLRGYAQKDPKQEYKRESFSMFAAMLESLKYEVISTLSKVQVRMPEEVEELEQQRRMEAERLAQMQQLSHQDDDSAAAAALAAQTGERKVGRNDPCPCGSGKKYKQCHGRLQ

Row | Compound | Percent Effect [1] [%] | Percent Effect [2] [%] | Percent Effect [3] [%] | Percent Effect [4] [%] | Percent Effect [5] [%] | Percent Effect [6] [%] | Percent Effect [7] [%] | Percent Effect [8] [%] | Percent Effect [9] [%] | Percent Effect [10] [%]
1 | Cc1cc(S(=O)(=O)N2CCc3ccc(F)cc32)cc(C(=O)O)c1C | -5.32 | 0 | 7.12 | -1.81 | -3.99 | 6.87 | -3.81 | -15.3 | -28.2 | -9.5
2 | O=C(C1CC=CC1)N1CCC2(CC1)CN(Cc1ccccn1)CCO2 | -2.34 | 1.3 | -0.373 | 2.63 | -4.86 | 5.74 | -19 | 1.58 | 5.13 | 3.73
3 | CS(=O)(=O)NCc1cc2n(n1)CCCN(Cc1nc3ccccc3[nH]1)C2 | -9.74 | 2.7 | 1.38 | -1.46 | 3.85 | 6.16 | -1.07 | 6.92 | 9.76 | 3.52
4 | Cc1nc(CN2CCCC(CCNS(C)(=O)=O)C2)c[nH]1 (stereo not given) | -6.15 | 0 | 1.08 | -0.873 | 3.85 | 1.71 | 7.77 | 3.72 | 9.76 | -0.429
5 | CC(C)NC(=O)[C@@H](NC(=O)N1CCN(c2ccc(Cl)cc2)CC1)C(C)C | -9.49 | -5.41 | -0.377 | -3.78 | -3.85 | 12.2 | 31.6 | 0.532 | -4.88 | -2.5
6 | COc1c(C2CCCN2C(=O)c2c[nH]c3ncccc23)c(C)nn1C (stereo not given) | -5.03 | 7.79 | 8.63 | -5.41 | 2.25 | 7.02 | 1.49 | 5.88 | 7.06 | -7.9
7 | Cc1ccc(NC(=O)N2C[C@H]3CC[C@@H]2CN(Cc2cscn2)C3)cc1 | -8.89 | 2.7 | 16.7 | 2.42 | 5.25 | 4.45 | 0.0605 | 6.92 | 12.2 | 0.126
8 | O=C(C1CCCCC1)N1CCC2(CCCN2CC2CC2)CC1 | -2.94 | 11.7 | -2.33 | -3.56 | 1.37 | 3.18 | 13.7 | 2.9 | 2.5 | -6.38
9 | CN(C)C(=O)[C@@H]1C[C@@H]2CCN(Cc3ccc4c(c3)OCO4)C[C@@H]2O1 | -2.52 | -1.3 | -0.448 | -1.07 | -2.83 | 6.62 | -0.537 | -2.63 | -2.56 | -0.196
10 | O=C(Cc1cccs1)N1CC[C@H]2[C@@H]1CCC(=O)N2c1cccnc1 | -2.81 | 29.9 | -3.71 | -1.31 | 1.37 | 16.1 | -2.71 | 3.87 | 7.5 | -11
11 | CCOc1cc(CNC(=O)N2CCC(Cc3cnn(C)c3)C2)ccn1 (stereo not given) | -2.64 | -2.56 | 1.57 | 9.11 | 0.82 | 2.13 | 4.43 | 3.35 | 6.02 | -0.605
12 | CCN1CCO[C@]2(CCC[C@H]2COCc2csc(C)n2)C1 | -5.1 | -1.3 | 11 | -0.292 | -7.29 | 3.27 | -2.57 | 3.68 | 5.13 | -0.161
13 | CN(C)CCN1CCCC12CCN(C(=O)c1cnccn1)CC2 | -2.79 | 11.7 | 2.72 | 2.81 | 4.57 | 3.69 | 0.368 | 7.73 | 15 | -6.82
14 | Cc1ccccc1N1CC2(CCN(S(=O)(=O)c3cccs3)C2)CC1=O (stereo not given) | -1.18 | 24.7 | -0.756 | 0 | -15.5 | 8.67 | 10.2 | 5.8 | 2.5 | -9.98
15 | Cc1ccc2cc(C(=O)NCCn3nc4ccccn4c3=O)[nH]c2c1 | -1.72 | 10.3 | -11.1 | -8.36 | 1.23 | 16.3 | 19.6 | -1.44 | 1.21 | -7.76
16 | Cn1cc(C(=O)N2CCCC(Cc3nccs3)C2)cn1 (stereo not given) | -2.98 | 12 | -0.254 | -2.96 | 3.54 | 7.55 | 6.88 | 2.12 | 15 | -16.3
17 | CCOC(=O)CNC(=O)c1cccnc1Oc1ccc(Cl)cc1 | 3.19 | 1.3 | 56.3 | 0.375 | 6.85 | 11.6 | 25.5 | 3.87 | 0 | -12.4
18 | Cc1cnn(CC2CCCN2C(=O)c2ccc3nnc(C)n3c2)c1 (stereo not given) | -1.55 | -5.13 | -9.94 | 1.03 | 2.87 | 4.01 | 8.47 | -2.39 | -3.61 | -5.71
19 | O=S(=O)(CCCN1CCCC1Cn1cccn1)c1ccccc1 (stereo not given) | -5.34 | 7.79 | 19.1 | -2.24 | -0.205 | 7.19 | 2.19 | 6.86 | 16.5 | -5.4
20 | O=C1CC(c2cccc(O)c2)c2sc(C(=O)O)c(-c3ccccc3)c2N1 (stereo not given) | 7.88 | -10.8 | -0.96 | -8.24 | -10.1 | 13 | 31.3 | -9.04 | -2.44 | -0.195
21 | COc1cc(C(=O)N2CCCS2(=O)=O)ccc1C | -4.9 | -2.67 | -1.38 | 4.82 | -3.99 | 14.7 | 1.35 | 4.74 | 10.3 | -8.07
22 | Cc1noc(C)c1CN(C)C(=O)NC1CCN(C2CC2)CC1 | -1.46 | 2.56 | 0.345 | 2.91 | -0.82 | -3.84 | -6.08 | 2.39 | 8.43 | 3.21
23 | CCOC(=O)N1CCN(C(=O)c2sc(-c3ccccc3F)nc2C)CC1 | -2.12 | 5.41 | 6.21 | 0.097 | 30.4 | 13.5 | -3.93 | 4.79 | 14.6 | -4.07
